Among the data in PubChem BioAssay are composite z-score, composite Z-score and z-score values, retold here.

One test addresses Albumin (Bos taurus) (UniProt P02769). The test can be described thus: compounds binding labelled BSA control protein – biochemical, small-molecule microarray, Alexa647 label, 635/667 nm fluorescence, artefact control for SMM control protein annotation, profiling panel (AID 1118).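 Further: score merges 667 nm emission intensity and signal-to-noise per printed compound spot.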 Conditions: BSA-A647 binding, fluorescence 635 nm, higher = more signal.
Test [1] is described as follows: probe aXIP binding to arrayed compounds – biochemical, NeuroSMM set, 635/667 nm fluorescence, primary screen (AID 1119).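 Further: probe is the protein aXip251-270 applied at 1 µg/mL to compound-printed slides; binding of probe to printed compounds measured as 667 nm fluorescence plus signal to noise.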 Particulars: small-molecule microarray; higher = more signal, called active from +8 up or from −8 down unless noted.
The nature of test [2]: probe aNOTCH3 binding on compound microarray – biochemical, small-molecule microarray, 635/667 nm fluorescence, primary screen (AID 1120).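 Further: probe is a biotin-tagged antibody raised against NOTCH3 rather than NOTCH3 protein; score merges spot fluorescence near 667 nm with spot signal to noise.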 Conditions: higher = more signal; small-molecule microarray, probe aNOTCH3, fluorescence unless noted.
Test [3] is described as follows: probe aNOTCH2 binding on compound microarray – biochemical, small-molecule microarray, 635/667 nm fluorescence, primary screen (AID 1121).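 Further: score merges feature fluorescence read at 667 nm with its signal to noise.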 Conditions: higher = more signal; small-molecule microarray, probe aNOTCH2, fluorescence unless noted.
Test [4] deals with Carbonic anhydrase 2 (Homo sapiens) (UniProt P00918). The test can be described thus: compounds binding carbonic anhydrase 2 – biochemical, small-molecule microarray, Alexa647-labelled CAII, profiling panel (AID 1122). Conditions: CAII-A647 binding fluorescence, higher = more signal.
Test [5] in a line: COS7 lysate on small-molecule microarray, probe aHis, 635 nm (AID 1123).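 Further: z-score combines 667nm fluorescence intensity with signal-to-noise per printed compound spot.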 Conditions: higher = more signal; small-molecule microarray, COS7 cell lysate, probe aHis, fluorescence unless noted.
A short description of test [6]: probe aLAP1 signal on lysate-treated microarray – cell lysate, small-molecule microarray, COS7 lysate, primary screen (AID 1124).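 Further: lysate comes from COS7 cells expressing LAP1 and is applied at 0.3 µg/mL; score merges spot fluorescence near 667 nm with signal-to-noise over triplicate slides.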 Conditions: higher = more signal; small-molecule microarray, COS7 cell lysate, probe aLAP1, fluorescence unless noted.
The next test deals with Sam68 (KHDRBS1). Nature of the test: compounds binding KHDRBS1 protein – biochemical, small-molecule microarray, 635 nm fluorescence, primary screen (AID 1125).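 Further: score merges 667 nm channel intensity with signal to noise over triplicate slides.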 Conditions: higher = more signal.
Test [7] deals with Chordin-like protein 2 (CHRDL2). Nature of the test: compounds binding chordin-like 2 – biochemical, small-molecule microarray, 635 nm fluorescence, primary screen (AID 1126).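 Further: printed compound slides probed with Chrdl2 protein at 4 µg/mL for 1 h at 4 C; score merges 667 nm emission intensity with signal to noise over three replicate slides.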 Conditions: fluorescence 635 nm, higher = more signal.
The target of test [8] is Concanavalin-A (Canavalia ensiformis) (UniProt P02866). Nature of the test: compounds binding concanavalin A lectin – biochemical, small-molecule microarray, Alexa647 label, 635 nm, artefact control for SMM control protein annotation, primary screen (AID 1127).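 Further: z combines 667 nm emission intensity with signal-to-noise across three replicate slides.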 Conditions: ConA-A647 binding fluorescence, higher = more signal.
Sequence of Concanavalin-A (Canavalia ensiformis) (P02866 whole entry, looked up): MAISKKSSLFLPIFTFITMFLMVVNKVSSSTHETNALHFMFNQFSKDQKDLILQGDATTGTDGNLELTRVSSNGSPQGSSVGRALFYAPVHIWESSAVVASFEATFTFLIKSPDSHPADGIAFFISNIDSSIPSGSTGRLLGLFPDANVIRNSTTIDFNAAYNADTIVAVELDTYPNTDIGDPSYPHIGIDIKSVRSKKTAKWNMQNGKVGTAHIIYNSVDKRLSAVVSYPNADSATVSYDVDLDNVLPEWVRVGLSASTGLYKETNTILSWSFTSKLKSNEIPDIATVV
Test [9] is described as follows: compounds binding Alexa647 anti-His antibody – biochemical, small-molecule microarray, 635 nm fluorescence, artefact control for SMM control protein annotation, primary screen (AID 1128).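 Further: score merges feature fluorescence with signal-to-noise for each printed compound spot.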 Particulars: higher = more signal.
Test [10] deals with Human papillomavirus type 1a E7 protein (residues 1-88). The test can be described thus: HPV1a E7 small-molecule binders, primary screen, biochemical, small-molecule microarray, residues 1-88, 635 nm (AID 1129). Conditions: small-molecule microarray binding, fluorescence 635 nm; higher = more signal.
Test [11] addresses Focal adhesion kinase 1 (Homo sapiens) (UniProt Q05397). The test can be described thus: PTK2 protein binding on printed compound slides – biochemical, small-molecule microarray, 635/667 nm fluorescence, BSA, DTT, primary screen (AID 1130).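 Further: composite of spot emission at 667 nm and signal to noise over triplicate slides.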 Particulars: 635 nm fluorescence, higher = more signal.
Test [12] deals with Fibrinogen (Alexa647-labelled). The test can be described thus: Alexa647-fibrinogen binding to printed small molecules – biochemical, small-molecule microarray, 635/667 nm fluorescence, artefact control for SMM control-protein annotation, profiling panel (AID 1131).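 Further: z-score merges 667 nm fluorescence with per-spot signal-to-noise over triplicate slides.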 Conditions: fibrinogen-A647 binding fluorescence, higher = more signal.
Test [13] has as its target Follistatin (Homo sapiens) (UniProt P19883). The test can be described thus: FST protein binding to printed compounds – biochemical, small-molecule microarray, 635/667 nm fluorescence, primary screen (AID 1132). Conditions: 635 nm fluorescence, higher = more signal.
Test [14] concerns the target Fibroblast growth factor 2 (Homo sapiens) (UniProt P09038). The test can be described thus: basic fibroblast growth factor binding to printed compounds – biochemical, small-molecule microarray, 635/667 nm fluorescence, primary screen (AID 1133). Particulars: FGF2, fluorescence 635/667, higher = more signal.
The nature of test [15]: JC-1 mitochondrial potential readout, lung cancer cells – cell-based, A549, JC-1 fluorescence, basal, 24 h, 100 nL, profiling panel (AID 1138).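 Further: A549 lung adenocarcinoma cells under basal conditions with no added stimulus; test concentration not given here.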 Conditions: higher = more signal.
The next test concerns Lefty1. The test can be described thus: Lefty1 protein binding to printed compounds – biochemical, small-molecule microarray, 635/667 nm fluorescence, primary screen (AID 1139). Conditions: fluorescence 635/667, higher = more signal.
Test [16] has as its system wheat germ agglutinin (Triticum aestivum), Alexa647-labelled. The test can be described thus: Alexa647-WGA lectin binding to printed small molecules – biochemical, small-molecule microarray, 635/667 nm fluorescence, artefact control for SMM control-protein annotation, profiling panel (AID 1140).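 Further: score merges 667 nm feature emission with signal to noise over triplicate slides.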 Particulars: WGA-A647 binding, 635 nm fluorescence, higher = more signal.
Test [17] concerns the target Luciferin 4-monooxygenase (Photinus pyralis) (UniProt P08659). The test can be described thus: inhibition of purified Photinus pyralis luciferase – biochemical, luminescence, purified enzyme, 2006 set, primary screen (AID 1141).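 Further: cell-free assay with purified firefly luciferase at 100 ng per well in PBS; test concentration not given here.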 Particulars: purified firefly luciferase, SteadyGlo luminescence, 30 min; higher = more signal, called active from +8 up or from −8 down unless noted.

Active and inactive are the calls of the source.

Sequence of Follistatin (Homo sapiens) (P19883 whole entry, looked up): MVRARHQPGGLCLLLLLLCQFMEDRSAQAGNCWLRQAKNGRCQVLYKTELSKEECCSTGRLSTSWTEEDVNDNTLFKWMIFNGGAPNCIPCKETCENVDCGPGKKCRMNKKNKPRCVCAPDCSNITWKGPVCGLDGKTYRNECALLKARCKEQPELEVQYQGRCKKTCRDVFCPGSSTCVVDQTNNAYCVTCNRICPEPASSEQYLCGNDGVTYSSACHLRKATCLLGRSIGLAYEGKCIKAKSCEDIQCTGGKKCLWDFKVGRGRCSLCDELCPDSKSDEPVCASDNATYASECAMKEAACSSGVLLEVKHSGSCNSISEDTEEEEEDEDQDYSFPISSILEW
Sequence of Albumin (Bos taurus) (P02769 whole entry, looked up): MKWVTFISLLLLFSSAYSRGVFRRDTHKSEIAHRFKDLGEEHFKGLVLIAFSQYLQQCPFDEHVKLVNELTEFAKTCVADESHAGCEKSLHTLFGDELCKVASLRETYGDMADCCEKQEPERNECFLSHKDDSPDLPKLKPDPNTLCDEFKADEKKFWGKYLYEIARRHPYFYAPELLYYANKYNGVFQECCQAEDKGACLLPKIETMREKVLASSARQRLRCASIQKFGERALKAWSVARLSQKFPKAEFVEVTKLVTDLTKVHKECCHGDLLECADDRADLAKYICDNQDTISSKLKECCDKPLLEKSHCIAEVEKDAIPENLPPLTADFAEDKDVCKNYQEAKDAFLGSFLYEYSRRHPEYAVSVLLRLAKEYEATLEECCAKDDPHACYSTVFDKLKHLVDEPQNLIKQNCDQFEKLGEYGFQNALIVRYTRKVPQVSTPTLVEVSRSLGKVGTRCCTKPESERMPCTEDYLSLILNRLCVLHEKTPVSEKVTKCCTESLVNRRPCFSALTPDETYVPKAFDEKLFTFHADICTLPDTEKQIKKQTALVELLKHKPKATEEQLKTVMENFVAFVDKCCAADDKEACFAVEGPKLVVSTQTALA
Sequence of Focal adhesion kinase 1 (Homo sapiens) (Q05397 whole entry, looked up): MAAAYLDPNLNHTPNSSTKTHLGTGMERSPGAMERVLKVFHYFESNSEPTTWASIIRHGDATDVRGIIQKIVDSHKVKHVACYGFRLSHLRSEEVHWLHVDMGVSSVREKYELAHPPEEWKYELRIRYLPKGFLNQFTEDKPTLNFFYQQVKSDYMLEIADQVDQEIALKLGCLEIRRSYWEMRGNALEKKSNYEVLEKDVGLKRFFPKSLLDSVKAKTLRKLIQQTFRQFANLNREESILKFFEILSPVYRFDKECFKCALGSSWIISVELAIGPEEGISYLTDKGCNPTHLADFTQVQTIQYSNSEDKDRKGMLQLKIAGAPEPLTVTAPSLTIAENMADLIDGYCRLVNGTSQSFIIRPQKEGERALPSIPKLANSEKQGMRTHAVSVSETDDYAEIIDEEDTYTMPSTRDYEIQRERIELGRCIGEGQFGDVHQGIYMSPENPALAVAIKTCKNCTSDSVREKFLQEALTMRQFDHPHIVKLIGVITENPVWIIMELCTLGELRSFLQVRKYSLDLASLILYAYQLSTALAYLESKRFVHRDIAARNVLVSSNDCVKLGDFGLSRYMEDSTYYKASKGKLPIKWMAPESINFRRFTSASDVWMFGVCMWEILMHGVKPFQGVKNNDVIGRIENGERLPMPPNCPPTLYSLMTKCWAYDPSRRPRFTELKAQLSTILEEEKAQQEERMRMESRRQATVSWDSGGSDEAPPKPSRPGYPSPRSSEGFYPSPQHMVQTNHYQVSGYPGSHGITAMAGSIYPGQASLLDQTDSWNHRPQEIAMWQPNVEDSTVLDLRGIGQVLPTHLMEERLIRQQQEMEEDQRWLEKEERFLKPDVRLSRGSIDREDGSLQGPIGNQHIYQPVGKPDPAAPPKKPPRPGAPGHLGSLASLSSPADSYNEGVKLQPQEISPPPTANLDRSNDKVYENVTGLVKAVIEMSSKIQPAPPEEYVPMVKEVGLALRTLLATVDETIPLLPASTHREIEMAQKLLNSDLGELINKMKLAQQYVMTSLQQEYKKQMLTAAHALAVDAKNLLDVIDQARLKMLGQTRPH
Sequence of Luciferin 4-monooxygenase (Photinus pyralis) (P08659 whole entry, looked up): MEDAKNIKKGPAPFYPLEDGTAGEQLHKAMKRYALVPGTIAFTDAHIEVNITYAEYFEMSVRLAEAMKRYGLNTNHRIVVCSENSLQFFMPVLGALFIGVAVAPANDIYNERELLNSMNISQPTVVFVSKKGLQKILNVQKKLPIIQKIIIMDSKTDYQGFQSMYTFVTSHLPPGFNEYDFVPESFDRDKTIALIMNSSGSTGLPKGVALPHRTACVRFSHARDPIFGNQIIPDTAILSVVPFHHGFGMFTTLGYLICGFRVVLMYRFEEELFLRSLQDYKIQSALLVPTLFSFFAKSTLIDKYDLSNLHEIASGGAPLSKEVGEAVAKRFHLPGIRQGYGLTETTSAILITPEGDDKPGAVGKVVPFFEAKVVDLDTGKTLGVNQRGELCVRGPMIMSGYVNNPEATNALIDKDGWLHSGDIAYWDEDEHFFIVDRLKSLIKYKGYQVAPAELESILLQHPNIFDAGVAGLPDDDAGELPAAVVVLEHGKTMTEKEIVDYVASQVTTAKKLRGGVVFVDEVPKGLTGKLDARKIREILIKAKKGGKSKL
Sequence of Fibroblast growth factor 2 (Homo sapiens) (P09038 whole entry, looked up): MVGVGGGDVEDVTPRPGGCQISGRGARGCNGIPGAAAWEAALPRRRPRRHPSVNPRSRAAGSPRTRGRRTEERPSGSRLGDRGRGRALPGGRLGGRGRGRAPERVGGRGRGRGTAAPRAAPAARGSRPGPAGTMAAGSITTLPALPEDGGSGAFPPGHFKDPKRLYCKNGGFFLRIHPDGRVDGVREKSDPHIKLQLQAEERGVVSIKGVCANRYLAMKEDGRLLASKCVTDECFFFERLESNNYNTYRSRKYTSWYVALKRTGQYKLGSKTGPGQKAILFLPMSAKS

As to `CCCc1cc2c(n1Cc1ccco1)C(C)C1CN(C(=O)c3ccccc3)C(C)(C(=O)OC)C21` (stereo not given), the composite z-score stood at 0.953 with Albumin (Bos taurus); 0.247 in test [2]; 0.374 in test [3]; 0.744 in test [4]; 0.747 in test [5]; 0.859 in test [6]. Further, the composite z-score was determined as 0.878 in the test with Sam68 (KHDRBS1); 0.515 in [7]; 0.851 in test [8]; 1.7 in test [9]; 0.806 in [10]; 0.307 in test [11]. Besides, the composite z-score in [12] is 0.717; in test [13], 1.13; in [14] it was -0.0321; in the test with Lefty1, 0.494; in test [16] it was 1.29. In [1], the composite Z-score is 0.829 (inactive). In addition, the z-score in [15] was -0.0794; in test [17], -7.6 (inactive).
For the compound `CCCc1cc2c(n1Cc1cccc(Cl)c1)C(C)C1CN(C(=O)c3ccccc3)C(C)(C(=O)OC)C21` (stereo not given), the composite z-score in the test with Albumin (Bos taurus) is 1.01; in test [2], 0.0372; in test [3], 0.0293; in test [4], 0.797; in [5], 2.68; in test [6] it was 0.719. For the same compound, the composite z-score in the test with Sam68 (KHDRBS1) is 0.958; in test [7], -1.94; in test [8], 0.298; in test [9], 2.37; in test [10], 1.23; in test [11], 1.16. Besides, the composite z-score in test [12] was 0.989; in test [13] it was -0.264; in test [14], -1.1; with Lefty1, -0.763; in test [16], 1.44. In addition, the composite Z-score in [1] is -0.244 (inactive). Moreover, the z-score in test [15] was 1.95; in test [17], 0.566 (inactive).
As for `OCc1ccc(C2=CC(C3CC3)N(Cc3sc4ccccc4c3Cl)CC2)cc1` (stereo not given), the composite z-score with Albumin (Bos taurus) is -0.0477; in test [2] it was -0.0932; in test [3], -0.133; in test [4], 0.306; in test [5], 0.88; in test [6], 0.434. Besides, the composite z-score worked out at 1.07 in the test with Sam68 (KHDRBS1); 0.529 in test [7]; 0.948 in test [8]; 2.28 in test [9]; 1.17 in test [10]; 0.257 in [11]. In addition, the composite z-score in test [12] is 0.483; in test [13], 1.06; in [14], 0.867; in the test on Lefty1 it was 0.853; in [16], 0.42. Also, the composite Z-score in test [1] is 0.565 (inactive). Besides, the z-score was 0.941 in test [15] and -1.57 (inactive) in [17].
Regarding `CCc1cc2c(nc1CC)CCN(CCC(C)=NOC)C2`, the composite z-score in the test with Albumin (Bos taurus) is 0.802; in test [2] it was 0.256; in [3], -0.0028; in test [4] it was 0.639; in test [5], 0.45; in [6], 1.21. In addition, the composite z-score in the test on Sam68 (KHDRBS1) was 0.92; in test [7], 0.639; in [8] it was -0.426; in test [9], 3.12; in test [10], 0.422; in [11], -0.128. Moreover, the composite z-score is -0.15 in [12]; 1.24 in test [13]; 0.294 in test [14]; 0.861 in the test on Lefty1; -0.141 in test [16]. Besides, the composite Z-score in test [1] is 0.154 (inactive). Also, the z-score is 0.268 in test [15] and -0.773 (inactive) in test [17].
For `OCc1ccc(C2=CC(c3cccs3)N(Cc3cccc(OC(F)(F)F)c3)CC2)cc1` (stereo not given), the composite z-score is 0.343 with Albumin (Bos taurus); -0.0596 in [2]; -0.115 in test [3]; 0.197 in test [4]; 0.609 in test [5]; -0.368 in [6]. Further, the composite z-score in the test with Sam68 (KHDRBS1) is 0.277; in test [7], 0.396; in [8] it was -0.426; in test [9], 2.04; in test [10] it was -0.38; in test [11], 0.147. Also, the composite z-score in test [12] was -0.365; in test [13], 0.663; in test [14], 0.108; with Lefty1, 0.704; in [16], 0.173. Further, in test [1], the composite Z-score was -0.375 (inactive). Moreover, the z-score in test [15] is 0.944; in [17], -1.26 (inactive).
In the case of `CCOC(=O)[C@H]1CC=C2C(=O)Oc3ccc(Br)cc3[C@@H]21`, the composite z-score in the test with Albumin (Bos taurus) was -0.104; in test [2] it was -0.245; in [3], -0.0896; in test [4], 0.663; in [5], 1.95; in test [6] it was 0.328. For the same compound, the composite z-score with Sam68 (KHDRBS1) is 0.893; in [7] it was -1.24; in [8] it was 1.13; in [9] it was 0.819; in test [10] it was 1.27; in test [11], 1.87. Also, the composite z-score in test [12] was 0.474; in [13], -1.1; in test [14] it was -1.3; with Lefty1 it was -1.66; in test [16] it was -0.0424. The composite Z-score in [1] is 0.35 (inactive). In addition, the figures for the z-score in test [15] and in test [17] were -0.896 and 0.936 (inactive), respectively.
